From PubChem BioAssay (NCATS) come the findings set out here.

Test [1] in a line: qHTS of pediatric cancer cell lines to identify multiple opportunities for drug repurposing: Primary screen for BT-12 cells (AID 1347101). Further: nearly all actives have a fitted effect of over 25% in size. Further: potency means the concentration at half of the fitted maximal effect. In outline: (§1)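 Cells (500-1,000/well) rested 5 h, then received compounds for 48 h; metabolically active cells were measured by CellTiter-Glo luminescence. Final concentrations spanned up to 46 µM (MIPE, 11-point) or 0.59 nM-46 µM (NPC, 8-point) in primary screens, 11-point in follow-ups.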

Test [2] in a line: qHTS of pediatric cancer cell lines to identify multiple opportunities for drug repurposing: Primary screen for Rh18 cells (AID 1347102). Further: nearly all actives have a fitted effect of over 65% in size. Further: potency means the concentration at half of the fitted maximal effect. In outline:
(§2)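 Cells (500-1,000/well) in growth media were settled 5 h at 37 degrees C, then given compounds for 48 h. Viability was read as CellTiter-Glo luminescence. Primary runs used MIPE at 11 points (0.78 nM-46 µM) and NPC at 8 points (0.59 nM-46 µM); follow-ups used 11 points.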
Background: qHTS replaces the single test concentration by a dilution series.

Test [3] can be described thus: qHTS of pediatric cancer cell lines to identify multiple opportunities for drug repurposing: Primary screen for OHS-50 cells (AID 1347103). Further: nearly all actives have a fitted effect of over 40% in size. Further: potency means the concentration at half of the fitted maximal effect. In outline:
as §1

A short description of test [4]: qHTS of pediatric cancer cell lines to identify multiple opportunities for drug repurposing: Primary screen for RD cells (AID 1347104). Further: nearly all actives have a fitted effect of over 55% in size. Further: potency means the concentration at half of the fitted maximal effect. The gist of the method: (§3)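 Viability was measured as metabolically active cells after 48 hours of treatment, read by CellTiter-Glo luminescence. Compounds were tested at multiple final concentrations, giving concentration-response curves.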

A short description of test [5]: qHTS of pediatric cancer cell lines to identify multiple opportunities for drug repurposing: Primary screen for control Hh wild type fibroblast cells (AID 1347106). Further: nearly all actives have a fitted effect of over 55% in size. Further: potency means the concentration at half of the fitted maximal effect. In outline: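 Viability after 48 h compound treatment at 37C, 500-1,000 cells/well, read as ATP luminescence with CellTiter-Glo. Primary screens used 11-point (MIPE, 0.78 nM-46 µM) or 8-point (NPC, 0.59 nM-46 µM) final concentrations; follow-up screens used 11-point dilutions.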

The nature of test [6]: qHTS of pediatric cancer cell lines to identify multiple opportunities for drug repurposing: Primary screen for Rh41 cells (AID 1347108). Further: nearly all actives have a fitted effect of over 70% in size. Further: potency means the concentration at half of the fitted maximal effect. The gist of the method:
as §3

A short description of test [7]: qHTS of pediatric cancer cell lines to identify multiple opportunities for drug repurposing: Primary screen for MG 63 (6-TG R) cells (AID 1347105). Further: nearly all actives have a fitted effect of over 50% in size. Further: potency means the concentration at half of the fitted maximal effect. The gist of the method: as §3
Test [8] is described as follows: qHTS of pediatric cancer cell lines to identify multiple opportunities for drug repurposing: Primary screen for Rh30 cells (AID 1347107). Further: series mostly up to about 46 µM; nearly all actives have a fitted effect of over 75% in size. In outline: as §2
Test [9] in a line: qHTS of pediatric cancer cell lines to identify multiple opportunities for drug repurposing: Confirmatory screen for LAN-5 cells (AID 1347113). Further: nearly all actives have a fitted effect of over 65% in size. In outline: as §2
Test [10] can be described thus: qHTS of pediatric cancer cell lines to identify multiple opportunities for drug repurposing: Confirmatory screen for DAOY cells (AID 1347114). Further: nearly all actives have a fitted effect of over 65% in size. In outline:
(§4)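 Viability measured as metabolically active cells via CellTiter-Glo luminescence following 48 hours of compound exposure, 11-point dilutions in confirmatory testing. 500-1,000 cells/well plated 5 hours before dosing; controls were DMSO and 2.3 µM bortezomib.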

A short description of test [11]: qHTS of pediatric cancer cell lines to identify multiple opportunities for drug repurposing: Confirmatory screen for SJ-GBM2 cells (AID 1347116). Further: nearly all actives have a fitted effect of over 60% in size. In outline:
as §4

Test [12] is described as follows: qHTS of pediatric cancer cell lines to identify multiple opportunities for drug repurposing: Confirmatory screen for control Hh wild type fibroblast cells (AID 1347121). Further: nearly all actives have a fitted effect of over 70% in size. The gist of the method: as §2
Test [13] can be described thus: qHTS of pediatric cancer cell lines to identify multiple opportunities for drug repurposing: Confirmatory screen for U-2 OS cells (AID 1347122). Further: nearly all actives have a fitted effect of over 65% in size. In outline: as §2
Test [14] is described as follows: qHTS of pediatric cancer cell lines to identify multiple opportunities for drug repurposing: Confirmatory screen for A673 cells (AID 1347110). Further: potency means the concentration at half of the fitted maximal effect. In outline:
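Forty-eight-hour viability assay. Follow-up compounds ran at 11-point dilutions; positive control bortezomib at 2.3 uM final, neutral control DMSO.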

A short description of test [15]: qHTS of pediatric cancer cell lines to identify multiple opportunities for drug repurposing: Confirmatory screen for SK-N-MC cells (AID 1347111).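 Further: potency means the concentration at half of the fitted maximal effect; cells exposed to compound for 48 h before the readout; nearly all actives have a fitted effect of over 70% in size.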 The gist of the method:
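Metabolically active cells were quantified by ATP-dependent luminescence (CellTiter-Glo, 15 min at room temperature) following 48 h treatment. Cells had been plated at 500-1,000 per well and settled for 5 h beforehand.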

The nature of test [16]: qHTS of pediatric cancer cell lines to identify multiple opportunities for drug repurposing: Confirmatory screen for BT-12 cells (AID 1347112). Further: nearly all actives have a fitted effect of over 55% in size. The gist of the method: as §2
Test [17] can be described thus: qHTS of pediatric cancer cell lines to identify multiple opportunities for drug repurposing: Confirmatory screen for TC32 cells (AID 1347118). Further: potency means the concentration at half of the fitted maximal effect. In outline:
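Luminescent CellTiter-Glo read-out of metabolically active TC32 cells after 48 h compound exposure. Primary: MIPE 11-point, 0.78 nM–46 µM; NPC 8-point, 0.59 nM–46 µM. Confirmatory: 11-point dilutions.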

A short description of test [18]: qHTS of pediatric cancer cell lines to identify multiple opportunities for drug repurposing: Confirmatory screen for NB1643 cells (AID 1347109). Further: nearly all actives have a fitted effect of over 45% in size. The gist of the method: as §2
Test [19] is described as follows: qHTS of pediatric cancer cell lines to identify multiple opportunities for drug repurposing: Confirmatory screen for BT-37 cells (AID 1347117). Further: nearly all actives have a fitted effect of over 55% in size. In outline:
as §2

Results filed as inconclusive are left out. Calls of active or inactive are those of the source. The call rests on the fitted dose curve; in most records, active means well fitted curve in the direction sought with a large enough effect; inconclusive means small, poorly fitted or top-dose-only effect, or another doubt; inactive means no such curve, though single readings can be large; an effect the other way counts as inactive or inconclusive.

Turning to `N#C[C@H]1C[C@H]2C[C@@H]2N1C(=O)[C@@H](N)C12CC3CC(CC(O)(C3)C1)C2`, the Potency result in test [1], in test [2], in test [3], in test [4], in [5] and in test [6] was “inactive” in each case.

With `CCC(=O)O[C@]1(C(=O)CO)CC[C@H]2[C@@H]3CCC4=CC(=O)CC[C@]4(C)[C@@H]3CC[C@@]21C`, the Potency result in test [1], in [2], in [4], in test [7], in [5] and in [8] was “inactive” in each case. Further, the Potency entry in [6] was “inactive”.

Consider `CC(C)(C)COc1ccc(-n2cc(C(=O)O)cn2)cc1C#N`, for which the Potency result in test [1], in test [2], in test [4], in [7], in test [5] and in [8] was “inactive” in each case. The Potency result in test [6] is “inactive”.

Take `COC(=O)N[C@H](C(=O)N1CCC[C@@H]1c1ncc(-c2ccc(-c3ccc(-c4cnc([C@@H]5CCCN5C(=O)[C@@H](NC(=O)OC)C(C)C)[nH]4)cc3)cc2)[nH]1)C(C)C`: the Potency in test [1] is 34.3 µM (active); in test [2], 23.5 µM (active); in test [4], 33.2 µM (active). Also, the Potency result in test [5] was “inactive”.

For the compound `O=c1cc(-c2ccc(O)cc2)oc2cc(O)cc(O)c12`, the Potency in [1] is 3.43 µM (active); in test [2], 2.35 µM (active); in test [3] it was 3.06 µM (active); in [4] it was 2.96 µM (active); in test [7] it was 18.7 µM (active). For the same compound, the Potency result in test [5], in test [9], in [10], in test [11], in [12] and in test [13] was “inactive” in each case.

Regarding `COC[C@@H](c1ccc(C(F)(F)F)cc1)N1CCN(C2(C)CCN(C(=O)c3c(C)ncnc3C)CC2)C[C@H]1C`, the Potency entry in [1], in test [2], in test [4], in test [8] and in test [6] was “inactive” in each case.

With `CC(C)=CC[C@@H](O)C1=CC(=O)c2c(O)ccc(O)c2C1=O`, the Potency in test [1] is 17.2 µM (active); in test [3] it was 10.9 µM (active); in test [4], 26.4 µM (active).

Turning to `O=C(NCCN1CCOCC1)c1ccc(Cl)cc1`, the Potency result in test [1], in test [2], in [3], in test [4], in test [7] and in test [5] was “inactive” throughout. For the same compound, the Potency result in test [8] and in test [6] was “inactive” each time.

Consider `OC[C@H]1O[C@@H](n2cnc3c2NC=NC[C@@H]3O)C[C@H]1O`, for which the Potency result in test [1], in test [2], in test [3], in test [4], in [7] and in test [5] was “inactive” each time. The Potency entry in test [16], in test [9], in [10], in test [12] and in test [13] was “inactive” each time. The Potency in [14] is 1.04 µM (active); in [15], 8.27 µM (active); in [17], 8.27 µM (active).

Turning to `CC(C)OC(=O)CCCC=CC[C@@H]1[C@H](C=C[C@@H](O)COc2cccc(C(F)(F)F)c2)[C@H](O)C[C@@H]1O`, the results for the Potency in test [1], in [3] and in test [4] were 19.3 µM (active), 24.3 µM (active) and 33.2 µM (active), respectively. Also, the Potency entry in test [7] and in test [5] was “inactive” in each case.

Consider `CCN(CC)CCOC(=O)c1ccc(N)cc1`, for which the Potency result in [1], in test [2], in [3], in test [4], in test [7] and in test [5] was “inactive” in each case. The Potency result in test [8] and in test [6] was “inactive” throughout.

`NC(=O)c1cccc2[nH]c(-c3ccc([C@H]4CCCN4)cc3F)nc12`: the Potency result in [1], in test [2], in [4], in [5], in test [8] and in [6] was “inactive” throughout.

`CO[C@H]1C=CO[C@@]2(C)Oc3c(C)c(O)c4c(O)c(c5c(c4c3C2=O)NC2(CCN(CC(C)C)CC2)N=5)=NC(=O)C(C)=CC=C[C@H](C)[C@H](O)[C@@H](C)[C@@H](O)[C@@H](C)[C@H](OC(C)=O)[C@H]1C`: the Potency result in [1], in test [2], in [4], in [7], in test [5] and in test [8] was “inactive” in each case. Besides, the Potency entry in test [6] is “inactive”.

On to `Cn1c(N2CCCCS2(=O)=O)nc(C(=O)NCc2ccc(F)cc2)c(O)c1=O`, for which the Potency entry in test [1], in test [2], in test [3], in test [4], in [7] and in test [5] was “inactive” in each case. The Potency entry in [8] and in [6] was “inactive” throughout.

Turning to `NC1=N[C@@]2(c3cc(NC(=O)c4ccc(F)cn4)ccc3F)COC[C@@H]2CS1`, the Potency was 0.153 µM (active) in test [1], 0.137 µM (active) in [3], 23.5 µM (active) in test [7] and 18.7 µM (active) in test [6]. Also, the Potency result in test [2], in test [5], in [8], in test [18], in [14] and in test [16] was “inactive” each time. The Potency entry in [9], in test [10], in test [11], in [19], in test [17] and in [12] was “inactive” each time. Moreover, in test [13], the Potency entry is “inactive”.

Take `COc1ccc(Cc2ccc(NC(N)=O)cc2)cc1-c1cccc(Cl)c1`: the Potency result in test [1], in test [2], in [4], in test [7], in [5] and in test [8] was “inactive” throughout.

As to `CC1(C)Cc2c(sc(NC(=S)NC(=O)c3ccccc3)c2C(=O)O)CO1`, the Potency result in test [1], in [2], in [3], in test [7], in [5] and in test [8] was “inactive” in each case. In addition, the Potency entry in test [6] is “inactive”. The Potency in [4] is 33.2 µM (active).

Regarding `NC(=O)c1ccc2nc(-c3ccc(Oc4ccc(Cl)cc4)cc3)[nH]c2c1`, the Potency in [1] was 2.43 µM (active). Further, the Potency result in test [2], in test [7], in test [5], in test [8] and in [6] was “inactive” throughout.

In the case of `Nc1ncnc2c1nc(Cl)n2[C@@H]1O[C@H](CO)[C@@H](O)[C@@H]1O`, the Potency entry in test [1] was “inactive”. For the same compound, the Potency in test [3] is 15.3 µM (active); in test [4] it was 29.6 µM (active); in [7], 29.6 µM (active); in test [5] it was 23.5 µM (active).
